Data reported in PubChem BioAssay (Tox21).
Results filed as inconclusive are left out. Active and inactive are the calls of the source. Unless noted, calls follow the shape of the dose curve; as a rule, active = well fitted curve in the direction sought with a large enough effect in the repeat runs; inconclusive = weak or mixed curves; inactive = no such curve, though single readings can be large; an effect the other way counts as inactive or inconclusive.

Legend:
[1] = qHTS assay to identify small molecule agonists of the sonic hedgehog signaling (Shh) pathway - cell viability counter screen (AID 1259366); also: nearly all actives have a fitted effect of over 50% in size
Procedure, shortened: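 After a 4hr attachment at 37C, NIH/3T3 cells bearing an integrated Gli1-driven luciferase reporter were dosed with compounds. Treatment lasted 24hr, with the final hour including CellTiter-Fluor for a fluorescence viability measurement.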

[2] = qHTS assay to identify small molecule antagonists of the sonic hedgehog signaling (Shh) pathway - cell viability counter screen (AID 1259367); also: nearly all actives have a fitted effect of over 55% in size
Procedure, shortened: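 Fluorescence read-out (CellTiter-Fluor, 1 hr at 37C) taken after 23 hr compound treatment of 3T3 Gli1-Luc cells stimulated with conditioned medium. Cells were seeded at 2,000 per well and pre-incubated 4 hr.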

[3] = qHTS assay to identify small molecule agonists of the sonic hedgehog signaling (Shh) pathway (AID 1259368; calls by dose curve;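 also: NIH/3T3-derived 3T3Gli1-Luc cells carrying a stable Gli1-driven firefly luciferase reporter; series mostly up to about 92 µM; nearly all actives have a fitted effect of over 15% in size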)
Procedure, shortened: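 Stable NIH/3T3 Gli1-Luc reporter clone; 24 hr cpd exposure after a 4 hr settling period; luminescence endpoint.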

[4] = qHTS assay to identify small molecule antagonists of the sonic hedgehog signaling (Shh) pathway (AID 1259369; calls by dose curve; also: nearly all actives have a fitted effect of over 45% in size)
Procedure, shortened: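 Gli1 transcriptional reporter (firefly Luc) in NIH/3T3 background, conditioned-medium activated. 24hr exposure, luminescence endpoint.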

[5] = target: Estrogen receptor beta (Homo sapiens) (UniProt Q92731); assay: qHTS assay to identify small molecule agonists of the estrogen receptor beta (ER-beta) signaling pathway (AID 1259377; active = well fitted activation curve with a large enough effect in the signal ratio in the repeat runs, not every such curve was filed as active; the % refers to the signal ratio)
Estrogen receptor beta (Homo sapiens), sequence (Q92731 whole entry, looked up): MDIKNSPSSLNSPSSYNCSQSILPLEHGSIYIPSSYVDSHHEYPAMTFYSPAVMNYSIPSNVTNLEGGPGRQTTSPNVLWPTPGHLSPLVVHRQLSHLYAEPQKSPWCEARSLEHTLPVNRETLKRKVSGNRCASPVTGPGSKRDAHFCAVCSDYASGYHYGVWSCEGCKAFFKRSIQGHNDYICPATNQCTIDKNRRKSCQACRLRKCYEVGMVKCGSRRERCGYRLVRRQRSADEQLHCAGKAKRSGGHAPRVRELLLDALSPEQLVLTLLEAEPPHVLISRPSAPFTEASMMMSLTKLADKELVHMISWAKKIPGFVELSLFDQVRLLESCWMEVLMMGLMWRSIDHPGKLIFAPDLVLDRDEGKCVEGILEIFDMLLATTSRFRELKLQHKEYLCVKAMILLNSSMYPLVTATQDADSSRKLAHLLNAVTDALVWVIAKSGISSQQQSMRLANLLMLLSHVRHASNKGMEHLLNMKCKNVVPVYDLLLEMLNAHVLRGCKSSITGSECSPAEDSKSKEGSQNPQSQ
Procedure, shortened: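 In HEK293T cells bearing a UAS-beta-lactamase reporter under ER-beta control, DMSO-delivered compounds were incubated for 16 hr at 37C. Activity was detected as fluorescence 2 hours after LiveBLAzer B/G FRET substrate addition.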

[6] = qHTS assay to identify small molecule agonists of the androgen receptor (AR) signaling pathway in the presence of an antagonist - cell viability counter screen (AID 1259379);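 also: MDA-kb2 human breast cancer cells carrying an MMTV luciferase reporter; series mostly up to about 92 µM; nearly all actives have a fitted effect of over 25% in size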
Procedure, shortened: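 Counter screen for cell viability run in parallel with the AR agonist-mode luciferase assay. MDA-kb2 cells were co-treated with nilutamide (3.0uM final) and compounds, then incubated 16 hr at 37C, and CellTiter-Fluor fluorescence was measured.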

[7] = qHTS assay to identify small molecule agonists of the estrogen receptor beta (ER-beta) signaling pathway - cell viability counter screen (AID 1259380); also: nearly all actives have a fitted effect of over 30% in size
Procedure, shortened: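 In this qHTS counter screen, HEK293T cells carrying an ER-beta/UAS beta-lactamase reporter, grown in 2% charcoal-stripped FBS, received compound for 16 hr; ATP-based CellTiter-Glo luminescence was then read after 30 min at room temperature.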

[8] = qHTS assay to identify small molecule antagonists of the estrogen receptor beta (ER-beta) signaling pathway - cell viability counter screen (AID 1259382); also: series mostly up to about 92 µM; nearly all actives have a fitted effect of over 55% in size
Procedure, shortened: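 HEK293T ER-beta-UAS-bla, 2% charcoal-stripped FBS; compounds + 1nM E2 16 hr 37C; CellTiter-Glo luminescence, 30 min RT.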

[9] = qHTS assay to identify small molecule agonists or antagonists of the thyroid stimulating hormone receptor (TSHR) signaling pathway - wild type cell line counter screen (AID 1259384; calls by dose curve)
Procedure, shortened: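 Wild-type Hek293 cells, 800/well, 18 h at 37C, then compound with Ro20-1724 for 30 min RT. cAMP by HTRF (cAMP-d2/anti-cAMP cryptate), 1 h RT, fluorescence read. 15 concentrations, triplicates.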

[10] = target: Thyrotropin receptor (Homo sapiens) (UniProt P16473); assay: qHTS assay to identify small molecule antagonists of the thyroid stimulating hormone receptor (TSHR) signaling pathway (AID 1259385; calls by dose curve; also: nearly all actives have a fitted effect of over 20% in size)
Thyrotropin receptor (Homo sapiens), sequence (P16473 whole entry, looked up): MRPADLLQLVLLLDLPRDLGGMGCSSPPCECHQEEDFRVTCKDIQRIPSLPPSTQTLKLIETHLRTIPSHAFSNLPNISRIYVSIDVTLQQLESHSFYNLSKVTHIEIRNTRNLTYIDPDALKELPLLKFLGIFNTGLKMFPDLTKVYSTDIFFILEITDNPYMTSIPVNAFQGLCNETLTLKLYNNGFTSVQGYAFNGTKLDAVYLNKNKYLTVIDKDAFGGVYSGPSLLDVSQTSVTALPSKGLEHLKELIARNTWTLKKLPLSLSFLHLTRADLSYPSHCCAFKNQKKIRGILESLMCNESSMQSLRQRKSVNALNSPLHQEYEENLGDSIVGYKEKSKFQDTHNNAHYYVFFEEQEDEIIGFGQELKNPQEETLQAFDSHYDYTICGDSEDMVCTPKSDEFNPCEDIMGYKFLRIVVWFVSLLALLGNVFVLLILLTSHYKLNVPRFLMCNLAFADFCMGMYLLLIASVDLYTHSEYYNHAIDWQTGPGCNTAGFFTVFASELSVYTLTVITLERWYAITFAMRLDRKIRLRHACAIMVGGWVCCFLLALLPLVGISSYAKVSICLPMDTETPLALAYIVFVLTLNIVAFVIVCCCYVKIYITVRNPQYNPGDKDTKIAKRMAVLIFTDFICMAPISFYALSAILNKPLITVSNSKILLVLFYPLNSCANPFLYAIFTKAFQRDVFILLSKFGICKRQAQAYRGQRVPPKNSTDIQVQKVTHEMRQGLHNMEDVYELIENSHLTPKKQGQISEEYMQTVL
Procedure, shortened: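 TSHR-HEK293 cells (800/well) plated 18 h, then compounds with Ro20-1724 and TSH at 1.5 ng/mL final, 30 min at room temperature. cAMP quantified by HTRF (cAMP-d2/anti-cAMP-cryptate, 1 h); 15 concentrations in triplicate.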

[11] = qHTS assay to identify small molecule agonists of the estrogen receptor alpha (ER-alpha) signaling pathway in the presence of an antagonist - cell viability counter screen (AID 1259386);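 also: series mostly up to about 92 µM; cells exposed to compounds for 22 h at 37 °C before the viability read; nearly all actives have a fitted effect of over 30% in size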
Procedure, shortened: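 Steps: 5-day stripped-FBS culture; seed and incubate 24hr; add ICI-182,780 (10.0nM final); pin 15-point compound titration; incubate 22hr at 37C; add CellTiter-Fluor at 21hr; read fluorescence.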

[12] = target: Progesterone receptor (Homo sapiens) (UniProt P06401); assay: qHTS assay to identify small molecule antagonists of the progesterone receptor (PR) signaling pathway (AID 1346795; active = well fitted inhibition curve with a large enough effect in the signal ratio in the repeat runs, not every such curve was filed as active; the % refers to the signal ratio)
Progesterone receptor (Homo sapiens), sequence (P06401 whole entry, looked up): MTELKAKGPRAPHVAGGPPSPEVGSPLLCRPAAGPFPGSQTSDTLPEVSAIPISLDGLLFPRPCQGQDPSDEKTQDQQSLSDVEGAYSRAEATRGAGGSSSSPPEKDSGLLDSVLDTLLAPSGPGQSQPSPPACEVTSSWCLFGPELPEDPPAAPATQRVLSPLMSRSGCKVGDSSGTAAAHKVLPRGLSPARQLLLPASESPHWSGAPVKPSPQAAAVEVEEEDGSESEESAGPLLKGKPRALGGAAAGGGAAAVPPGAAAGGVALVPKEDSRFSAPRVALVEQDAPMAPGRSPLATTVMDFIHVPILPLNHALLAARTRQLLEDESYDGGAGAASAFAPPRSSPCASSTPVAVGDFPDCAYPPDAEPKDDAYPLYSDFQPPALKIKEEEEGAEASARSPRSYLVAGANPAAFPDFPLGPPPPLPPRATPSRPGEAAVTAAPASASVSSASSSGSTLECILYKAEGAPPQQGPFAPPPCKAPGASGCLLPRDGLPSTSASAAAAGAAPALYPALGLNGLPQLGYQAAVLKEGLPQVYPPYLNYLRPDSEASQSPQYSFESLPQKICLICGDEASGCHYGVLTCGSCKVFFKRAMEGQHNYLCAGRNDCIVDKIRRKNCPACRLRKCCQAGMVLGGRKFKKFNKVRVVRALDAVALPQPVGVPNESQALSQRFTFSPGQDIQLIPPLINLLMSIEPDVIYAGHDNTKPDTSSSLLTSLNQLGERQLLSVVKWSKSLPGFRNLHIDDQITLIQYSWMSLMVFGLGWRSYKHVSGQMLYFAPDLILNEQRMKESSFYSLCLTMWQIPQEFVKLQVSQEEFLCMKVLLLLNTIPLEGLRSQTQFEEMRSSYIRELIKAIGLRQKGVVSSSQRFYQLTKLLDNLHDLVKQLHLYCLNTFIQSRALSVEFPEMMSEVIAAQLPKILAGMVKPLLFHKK
Procedure, shortened: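 Inhibition of R5020-induced (1 nM final) beta-lactamase reporter signal in PR-UAS-bla HEK293T cells was scored by FRET fluorescence after overnight (16 hr) compound treatment.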

[13] = qHTS assay to identify small molecule antagonists of the progesterone receptor (PR) signaling pathway - cell viability counter screen (AID 1346798); also: series mostly up to about 92 µM; nearly all actives have a fitted effect of over 50% in size
Procedure, shortened: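 ATP content as viability readout: CellTiter-Glo luminescence, 30 min room temperature, in PR-UAS-bla HEK293T cells after 16 hr compound/R5020 treatment at 37C and 5% CO2.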

[14] = qHTS assay to identify small molecule agonists of the progesterone receptor (PR) signaling pathway - cell viability counter screen (AID 1346799; calls by dose curve; also: nearly all actives have a fitted effect of over 45% in size)
Procedure, shortened: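 Cytotoxicity in PR-bla HEK293T cells: 16 h compound, 37C; CellTiter-Glo added post-FRET read; luminescence after 30 min RT.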

[15] = qHTS assay to identify small molecule antagonists of the TGF-beta/Smad signaling pathway - cell viability counter screen (AID 1346824); also: nearly all actives have a fitted effect of over 50% in size
Procedure, shortened: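 SBE-bla HEK 293T cells, incubated overnight, then compound plus 0.25 ng/mL TGF-beta1 (stock added) for 5 hr at 37 C. Viability was read in the same wells by CellTiter-Glo luminescence after 30 min at room temperature.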

[16] = qHTS assay to identify small molecule agonists of the TGF-beta/Smad signaling pathway - cell viability counter screen (AID 1346829); also: top concentration of the series differs between compounds; nearly all actives have a fitted effect of over 45% in size
Procedure, shortened: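 Compound-treated SBE-bla HEK 293T cells (5 hr, 37 C) were assessed for viability with CellTiter-Glo in parallel with the reporter read.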

[17] = target: Estrogen receptor beta (Homo sapiens) (UniProt Q92731); assay: qHTS assay to identify small molecule antagonists of the estrogen receptor beta (ER-beta) signaling pathway (AID 1259378; active = well fitted inhibition curve with a large enough effect in the signal ratio in the repeat runs, not every such curve was filed as active; the % refers to the signal ratio)
Procedure, shortened: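 ER-beta-UAS-bla HEK293T cells in 2% charcoal-stripped FBS medium treated with compound plus 1nM final 17-beta-estradiol for 16 hr at 37C. Beta-lactamase reporter read by FRET substrate fluorescence after 2 hours at room temperature.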

[18] = target: Progesterone receptor (Homo sapiens) (UniProt P06401); assay: qHTS assay to identify small molecule agonists of the progesterone receptor (PR) signaling pathway (AID 1346784; calls by dose curve; also: nearly all actives have a fitted effect of over 30% in size)
Procedure, shortened: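 Using charcoal-stripped serum (2%) to limit endogenous steroids, PR-UAS-bla HEK 293T cells received compounds for 16 hr at 37C after 6 hr plating; beta-lactamase FRET fluorescence was recorded following 2 hr substrate loading at room temperature.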

[19] = target: Estrogen receptor (Homo sapiens) (UniProt P03372); assay: qHTS assay to identify small molecule agonists of the estrogen receptor alpha (ER-alpha) signaling pathway in the presence of an antagonist (AID 1259383; calls by dose curve; also: top concentration of the series differs between compounds; nearly all actives have a fitted effect of over 15% in size)
Estrogen receptor (Homo sapiens), sequence (P03372 whole entry, looked up): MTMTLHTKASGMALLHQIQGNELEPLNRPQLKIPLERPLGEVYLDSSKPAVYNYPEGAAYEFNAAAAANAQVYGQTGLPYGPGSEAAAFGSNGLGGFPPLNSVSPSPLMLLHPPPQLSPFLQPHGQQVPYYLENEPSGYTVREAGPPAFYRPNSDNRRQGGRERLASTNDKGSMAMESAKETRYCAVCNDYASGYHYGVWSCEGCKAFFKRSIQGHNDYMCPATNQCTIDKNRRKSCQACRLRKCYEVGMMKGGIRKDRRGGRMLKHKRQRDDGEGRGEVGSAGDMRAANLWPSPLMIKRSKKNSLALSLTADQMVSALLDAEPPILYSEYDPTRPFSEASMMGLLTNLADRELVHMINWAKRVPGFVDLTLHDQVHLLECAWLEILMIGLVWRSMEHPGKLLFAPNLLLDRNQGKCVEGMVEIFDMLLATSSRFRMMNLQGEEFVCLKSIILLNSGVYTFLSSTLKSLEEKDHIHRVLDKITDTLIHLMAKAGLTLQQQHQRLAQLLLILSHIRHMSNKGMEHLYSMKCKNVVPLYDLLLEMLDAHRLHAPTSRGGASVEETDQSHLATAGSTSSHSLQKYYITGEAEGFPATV
Procedure, shortened: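 ER-alpha agonism measured under antagonist challenge: 10.0nM ICI-182,780 (final) plus compound, 15 concentrations, 22hr, VM7Luc4E2 ERE-luciferase cells. Read by luminescence.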

[20] = target: Androgen receptor (Homo sapiens) (UniProt P10275); assay: qHTS assay to identify small molecule agonists of the androgen receptor (AR) signaling pathway in the presence of an antagonist (AID 1259381; calls by dose curve; also: nearly all actives have a fitted effect of over 15% in size)
Androgen receptor (Homo sapiens), sequence (P10275 whole entry, looked up): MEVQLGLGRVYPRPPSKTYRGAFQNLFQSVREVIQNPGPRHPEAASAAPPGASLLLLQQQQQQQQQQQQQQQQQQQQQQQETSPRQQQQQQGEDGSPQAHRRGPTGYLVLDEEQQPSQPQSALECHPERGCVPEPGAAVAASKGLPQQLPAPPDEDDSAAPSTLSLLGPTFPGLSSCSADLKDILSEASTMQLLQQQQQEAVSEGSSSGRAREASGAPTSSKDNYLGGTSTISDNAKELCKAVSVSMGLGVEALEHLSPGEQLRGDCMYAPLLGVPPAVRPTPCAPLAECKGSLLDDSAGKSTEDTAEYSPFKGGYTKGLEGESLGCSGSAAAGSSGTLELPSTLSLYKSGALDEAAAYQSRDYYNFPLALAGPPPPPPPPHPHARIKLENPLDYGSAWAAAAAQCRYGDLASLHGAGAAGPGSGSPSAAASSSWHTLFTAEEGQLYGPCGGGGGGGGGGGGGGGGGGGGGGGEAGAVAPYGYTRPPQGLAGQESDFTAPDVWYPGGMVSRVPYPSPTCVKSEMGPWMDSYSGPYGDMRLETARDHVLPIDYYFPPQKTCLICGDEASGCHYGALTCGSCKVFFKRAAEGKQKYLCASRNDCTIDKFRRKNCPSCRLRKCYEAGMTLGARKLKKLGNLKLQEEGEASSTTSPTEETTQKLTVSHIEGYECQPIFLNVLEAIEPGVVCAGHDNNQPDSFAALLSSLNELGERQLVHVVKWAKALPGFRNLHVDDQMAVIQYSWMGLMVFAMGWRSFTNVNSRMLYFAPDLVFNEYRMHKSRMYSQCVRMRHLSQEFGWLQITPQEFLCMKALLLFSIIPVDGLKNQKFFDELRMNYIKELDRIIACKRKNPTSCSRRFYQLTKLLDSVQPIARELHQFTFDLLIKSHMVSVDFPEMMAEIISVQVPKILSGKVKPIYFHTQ
Procedure, shortened: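 AR antagonist background: nilutamide 3.0uM final. Cell line: MDA-kb2, MMTV-driven luciferase, responsive to both AR and GR. Exposure 16hr, 37C, no CO2; ONE-Glo luminescence.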

Measured: Potency

Nc1cc(S(=O)(=O)O)ccc1S(=O)(=O)O
not listed: [17] | [18] | [19] | [20]
inactive: all other assays above

C1CCN2C[C@@H]3C[C@@H](CN4CCCC[C@@H]34)[C@H]2C1
not listed: [7] | [9] | [10] | [13] | [19] | [20]
inactive: all other assays above

Cc1ccccc1C(=O)N1CC/C(=N\OS(=O)(=O)O)c2ccc(Cl)cc21
not listed: [17] | [20]
inactive: all other assays above

O=S(=O)(O)SSS(=O)(=O)O
not listed: [7] | [19]
inactive: all other assays above

Nc1ccc(S(=O)(=O)NC(=O)c2ccccc2)cc1
not listed: [7] | [20]
inactive: all other assays above

CC(=O)N1CCN(c2ccc(O)cc2)CC1
not listed: [7] | [17]
inactive: all other assays above

Nc1nc(=O)n([C@@H]2O[C@H](CO)[C@@H](O)[C@@H]2F)cc1I
not listed: [13] | [17] | [20]
inactive: all other assays above

CCCCCCCCCCCCC1CO1 (stereo not given)
not listed: [9] | [10] | [14] | [17] | [18] | [20]
inactive: all other assays above

CC(C)C(=O)Nc1cccc(C(F)(F)F)c1
not listed: [6] | [9] | [10]
inactive: all other assays above

C=CCOc1c(Br)cc(C(C)(C)c2cc(Br)c(OCC=C)c(Br)c2)cc1Br
not listed: [6] | [13] | [14] | [20]
inactive: all other assays above

Cc1ccc(C(=O)C(=O)O)cc1C
not listed: [5] | [9] | [10] | [17] | [20]
inactive: all other assays above

CCOC(=O)CCc1ccccc1
not listed: [6] | [13] | [17] | [19] | [20]
inactive: all other assays above

CCC(C)N (stereo not given)
not listed: [6] | [9] | [10] | [14] | [17] | [20]
inactive: all other assays above
